# The full list was thinned out, with hits kept by preference.
# Menin-MLL FL inh – inhibitors of human menin-MLL interaction, wild-type MLL peptide. Fluorescence polarization, fluorescein-MLL peptide displacement from menin. 290,000 tested, under 10 active. FP activity change, % at 61.4 µM; active means well fitted curve in the direction sought with a large enough effect in the polarisation, not every such curve was filed as active; inconclusive means small, poorly fitted or top-dose-only effect, or effect the other way, or a change in a side signal; inactive means no such curve, though single readings can be large or run the other way; the % refers to the polarisation
# RGS4 inhibitor – human RGS4 inhibition; P49798; Potency, µM (doses to about 114 µM), usual class: inhibitors; Transcreener GDP fluorescence polarization, RGS4-accelerated GTP hydrolysis; AID 504845; hit rate 0.039% among 390,000; active means well fitted inhibition curve with a large enough effect; inconclusive means small, poorly fitted or top-dose-only effect; inactive means no such curve, though single readings can be large or run the other way; further: nearly all actives have a fitted effect of over 75% in size
#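 MLSMR compounds (23 nl, pin-transferred) preincubated 10 min at room temperature with a 500nM (2x) first reagent, then RGS4 at 900nM (2x) plus Transcreener GDP mix added; fluorescence polarization (620/688 nm) read before and after 90 min at 30 °C.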
# CXXC DNA block – inhibitors of human MLL CXXC domain-DNA interaction. Q03164. MLL-CXXC / FITC-HOXA9 DNA fluorescence polarization. Potency, µM (doses to about 115 µM), most hits filed as inhibitors. hit rate 0.037% among 290,000; active means well fitted inhibition curve with a large enough effect in the polarisation, with a control signal flat, not every such curve was filed as active; inconclusive means small, poorly fitted or top-dose-only effect, or effect the other way, or a change in a side signal; inactive means no such curve, though single readings can be large or run the other way; the % refers to the polarisation
#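 Fluorescence polarization: 7 uM MLL-CXXC (stock) preincubated 5 min with compounds, then 50 nM fluorescein-HOX-A9 DNA (stock) added; 30 min ambient. Buffer 50 mM Tris-HCl pH 7.5, 50 mM NaCl, 1 mM DTT, 0.05% BSA.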
# Menin-MLL TR inh – displaces Texas Red mutant MLL peptide from human menin; O00255; hit rate 0.23% among 270,000; Menin + Texas Red MLL mutant peptide, fluorescence polarization; AID 1768; Potency, µM (highest dose often 61.6 µM), actives largely listed as inhibitors; active means well fitted inhibition curve with a large enough effect in the polarisation, with a control signal flat, not every such curve was filed as active; inconclusive means small, poorly fitted or top-dose-only effect, or effect the other way, or a change in a side signal; inactive means no such curve, though single readings can be large or run the other way; the % refers to the polarisation
# Target sequence (O00255 whole entry, looked up): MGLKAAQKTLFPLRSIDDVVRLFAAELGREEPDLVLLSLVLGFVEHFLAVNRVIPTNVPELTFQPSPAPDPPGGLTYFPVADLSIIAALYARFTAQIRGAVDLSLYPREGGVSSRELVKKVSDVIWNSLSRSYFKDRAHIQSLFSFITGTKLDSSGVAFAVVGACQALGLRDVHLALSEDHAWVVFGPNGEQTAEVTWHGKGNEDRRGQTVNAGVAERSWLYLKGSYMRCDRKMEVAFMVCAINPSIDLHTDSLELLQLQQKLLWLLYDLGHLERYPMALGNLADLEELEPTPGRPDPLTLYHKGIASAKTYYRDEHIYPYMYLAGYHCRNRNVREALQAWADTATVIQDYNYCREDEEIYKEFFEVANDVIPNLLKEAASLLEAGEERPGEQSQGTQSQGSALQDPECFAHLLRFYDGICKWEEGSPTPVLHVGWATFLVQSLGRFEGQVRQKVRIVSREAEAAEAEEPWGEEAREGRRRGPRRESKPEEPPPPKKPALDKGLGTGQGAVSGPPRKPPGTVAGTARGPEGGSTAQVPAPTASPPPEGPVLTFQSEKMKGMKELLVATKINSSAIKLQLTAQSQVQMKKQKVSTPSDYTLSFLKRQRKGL
# TSG101-PTAP inh – blocks PTAP/TSG101 interaction to inhibit HIV-1 budding; Q99816; Fluorescence polarization, FITC-PTAP peptide / Tsg101 binding; Potency, µM (doses to about 115 µM), actives largely listed as inhibitors; 340,000 tested, under 10 active; active means well fitted inhibition curve with a large enough effect in the main read-out, with a control signal flat, not every such curve was filed as active; inconclusive means small, poorly fitted or top-dose-only effect, or effect the other way, or a change in a side signal; inactive means no such curve, though single readings can be large or run the other way
#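 Compounds were pin-transferred onto Tsg101 binding domain (10 uM final) in HEPES pH 7.5 buffer, then FITC-PTAP peptide was added at 50 nM final. After 20 min at RT, polarization reported peptide displacement across a qHTS concentration series.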
# ERG Ets-DNA blk – inhibitors of human ERG Ets domain-DNA interaction; P11308; AID 624246; Potency, µM (series often up to 76.9 µM), actives largely listed as inhibitors; fluorescence polarization, His-ERG Ets domain / labelled DNA; hit rate 0.028% among 370,000; active means well fitted inhibition curve with a large enough effect in the polarisation, with a control signal flat; inconclusive means small, poorly fitted or top-dose-only effect, or effect the other way, or a change in a side signal; inactive means no such curve, though single readings can be large or run the other way; the % refers to the polarisation;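 further: polarization taken with two DNA probes labelled with fluorescein and Texas red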
#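 His-tagged ERG Ets domain (1 uM in the protein solution; 300mM KCl, 50mM Tris-HCl, 1mM EDTA, 1mM DTT, pH 7.5) received compound, then a probe mix of 5 nM fluorescein-DNA and 100nM Texas-615-DNA. Fluorescence polarization was read for both dyes.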
# Numbers stand for hits; . = inactive; ? = inconclusive; / = no result shown; ! = a repeat was not active; [ ] = remark or other dose.
SMILES,Menin-MLL FL inh,RGS4 inhibitor,CXXC DNA block,Menin-MLL TR inh,TSG101-PTAP inh,ERG Ets-DNA blk
Oc1cc(O)cc(/C=C/c2ccc(O)c(O)c2)c1,.,21.2µM!,.,?,.,.
COc1cc(/C=N/NC(=O)c2cc(-c3cccn3C)n[nH]2)cc(OC)c1OC,.,.,.,.,.,.
CCCCN(C)C(=O)CS(=O)(=O)Cc1nc(-c2cccc(OC)c2)oc1C,.,.,.,.,.,20µM
CC1(C)Cc2c(c(-c3ccccc3)[nH]c(=O)c2C#N)CS1,.,.,.,.,.,.
O=c1[nH]c(=S)[nH]c(-c2ccccc2)c1Cc1c(O)ccc2ccccc12,/,2.1µM,/,/,/,/
CC(=O)NCCc1c(Cc2ccccc2)[nH]c2ccccc12,.,26.7µM!,/,.,/,/
Cc1cc2oc3ccc(NCCCn4ccnc4)cc3c(=O)c2cc1C,/,?,/,/,?,17.8µM
O=S(=O)(c1ccc(F)cc1)N1CCN(c2nc(-c3cccs3)nc3ccccc23)CC1,/,.,/,/,/,/
COc1ccc(N2CCN(C(=O)c3cc(=O)c4cc(C)ccc4o3)CC2)cc1,.,.,.,?,.,.
COc1ccc(C2/C=C\CN(C(=O)C3CC3)C(Cc3ccccc3)C(=O)N2Cc2ccc(F)cc2)cc1 (stereo not given),.,.,/,.,/,/
O=C(Nc1ccccc1-c1nc2ccccc2[nH]1)c1ccc(S(=O)(=O)N2CCCCC2)cc1,.,.,.,10µM,.,.
COc1ccccc1NC(=O)C(C)OC(=O)C1CC(=O)N(c2ccc3c(c2)OCCO3)C1 (stereo not given),/,.,.,/,28.2µM,.
COc1ccc(OCC(O)CN2CCN(c3ccc(OC)cc3)CC2)cc1 (stereo not given),.,.,.,35.5µM,.,.
CCCCC/C=C\C[C@@H](O)/C=C/C=C/C=C/[C@@H](O)CCCC(=O)O,.,/,/,.,/,/
COc1cc2c(cc1OC)C(/C=C/c1ccc(OC)c(OC)c1OC)=NCC2,.,/,/,.,/,/
Cc1ccc(S(=O)(=O)N[C@@H](Cc2ccccc2)C(=O)CCl)cc1,.,7.52µM,.,?,.,.
COC(=O)C(C)CCCC(C)CCCC(C)CCCC(C)C (stereo not given),.,/,/,.,/,/
O=C(O)c1cc2c(s1)-c1ccccc1CC2,.,.,.,.,.,15.8µM
OCCCc1ccccc1,.,/,/,.,/,/
CC1CCc2cc(F)cc3c2N1C(=O)C(C(=O)Nc1cnccn1)C3=O (stereo not given),/,.,/,/,/,/
FC(F)Sc1ccc(NC(=S)NC(c2ccccc2)c2ccccc2)cc1,.,.,.,15.8µM,.,.
COc1ccccc1NC(=O)Cn1nnc(-c2ccccc2NC(=O)c2cc3ccccc3oc2=O)n1,.,.,.,20µM,.,/
CCC(C)C(N)C(=O)O (stereo not given),.,/,.,.,/,/
C/C=C/c1ccc(O)c(OC)c1,.,.,.,.,.,.
CC(N)(Cc1ccc(O)c(O)c1)C(=O)O (stereo not given),.,11µM,.,.,/,/
SMILES,Menin-MLL FL inh,RGS4 inhibitor,CXXC DNA block,Menin-MLL TR inh,TSG101-PTAP inh,ERG Ets-DNA blk
NC(=S)c1ccc[n+]([C@@H]2O[C@@H](COP(=O)([O-])OP(=O)(O)OC[C@H]3O[C@@H](n4cnc5c(N)ncnc54)[C@H](OP(=O)(O)O)[C@@H]3O)C(O)C2O)c1 (stereo not given in full),/,27µM,/,/,/,/
Cc1ccccc1NS(=O)(=O)c1ccc(OCCNS(C)(=O)=O)cc1,.,.,.,.,.,7.08µM
CCC(=O)NC1Cc2ccccc2C(c2ccccc2)C1 (stereo not given),/,24µM,/,/,/,/
COc1cc2nc(N3CCCN(C)CC3)nc(NC3CCN(Cc4ccccc4)CC3)c2cc1OC,/,.,/,/,/,/
CC(=O)N1CCN(c2ccc(NCc3ccc(C)s3)cc2)CC1,.,?,.,.[11.7 µM],.,.
CCN1CCN(CCCNC(=O)c2cc3cc4ccc(OC)cc4nc3o2)CC1,.,.,.,?,.,.
Cc1ccc(Nc2nc(Nc3ccc(C)cc3)nc(SC3=NCCS3)n2)cc1,.,.,.,39.8µM,.,.
COc1ccc2cc3cc(C(=O)NCCCN4CCOCC4)oc3nc2c1,.,.[11.4 µM],.,28.2µM,.,.
C[C@H]1O[C@@H](O[C@H]2[C@@H](O)C[C@H](O[C@H]3[C@@H](O)C[C@H](O[C@H]4CC[C@@]5(C)[C@H](CC[C@@H]6[C@@H]5C[C@@H](O)[C@]5(C)[C@@H](C7=CC(=O)OC7)CC[C@]65O)C4)O[C@@H]3C)O[C@@H]2C)C[C@H](O)[C@@H]1O,.,1.7µM!,.,.,.,.
COC(=O)c1ccc(NC(=S)NC(=O)c2cc(-c3ccccc3)nc3ccccc23)cc1,.,.,.,13µM,.,.
CN(c1ccccc1)S(=O)(=O)c1ccc(NC(=O)c2ccc(-c3ccccc3)cc2)cc1,.,.,.,28.2µM,/,.
C[C@H](N)C(=O)NCC(=O)N[C@H]1CSSC[C@@H](C(=O)O)NC(=O)[C@H](CO)NC(=O)[C@H]([C@@H](C)O)NC(=O)[C@H](Cc2ccccc2)NC(=O)[C@H]([C@@H](C)O)NC(=O)[C@H](CCCCN)NC(=O)[C@H](Cc2c[nH]c3ccccc23)NC(=O)[C@H](Cc2ccccc2)NC(=O)[C@H](Cc2ccccc2)NC(=O)[C@H](CC(N)=O)NC(=O)[C@H](CCCCN)NC1=O,/,/,/,.,/,/
COc1cccc(CCc2ccccc2OCC(CN(C)C)OC(=O)CCC(=O)O)c1 (stereo not given),.,/,.,.,/,/
C[C@@](N)(Cc1ccc(O)cc1)C(=O)O,.,/,/,.,/,/
CC1(C)Cc2c(c(-c3ccco3)[nH]c(=O)c2C#N)CS1,?,.,.,25µM,.,.
COc1ccc(N2CCN(CC(O)COC(c3ccccc3)c3ccccc3)CC2)cc1 (stereo not given),.,.,.,.,.,.
CC[C@@]12C(=O)N(c3ccc(C)cc3)C(=O)N1[C@H](c1cccc(C)c1)[C@@H]1C(=O)N(Cc3ccccc3)C(=O)[C@@H]12,/,.,/,/,.,.
CC(=O)N1CCN(c2ccc(NCc3cccs3)cc2)CC1,.,.[11.4 µM],.,28µM,.,.
Cc1ccc(-c2nc3ccccc3s2)cc1NC(=S)NC(=O)c1cccc2ccccc12,/,.,.,11.2µM,.,.

# Screening results: PubChem, National Center for Advancing Translational Sciences (NCATS)
